Assay outcomes as filed in PubChem.
In the library only some 2.7% were active in any assay of this set; here they are far more common.
PfG6PD inh: PfG6PD (Plasmodium falciparum) enzyme inhibition | PfGluPho enzyme, NADPH resazurin-diaphorase fluorescence | 350,000 compounds, 0.78% hits | inhibition, % at 20 µM;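 active means inhibition reaching at least a set limit at 20 µM in the primary screen, cut at about 59% in these data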
FAS TE block: inhibitors of human fatty acid synthase thioesterase domain; P49327; recombinant FAS-TE, OMFH fluorogenic substrate, fluorescence endpoint; inhibition, % at 15 µM; 360,000 compounds, 0.67% hits; AID 602261;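 active means compounds whose normalised, plate-corrected inhibition of enzyme fluorescence in the single-dose primary screen is 50% or more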
KLK7 zymogen act: activators of human kallikrein-7 zymogen. P49862. purified proKLK7, EDANS-DABCYL substrate fluorescence; 100% is mature enzyme control, 0% vehicle. activation, % at 7 µM. 370,000 compounds, 0.9% hits;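 active means activation above the mean of all tested compounds plus 3 SD, computed per campaign excluding outliers beyond control limits, cut at about 13% in these data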
Neddylation inh: inhibitors of human cullin neddylation; P61081+Q13564; TR-FRET cullin neddylation, biochemical; calls only at 25 µM; 360,000 compounds, 0.58% hits; AID 651699; in the data active means inhibition above about 36%
Target sequence (P61081 whole entry, looked up): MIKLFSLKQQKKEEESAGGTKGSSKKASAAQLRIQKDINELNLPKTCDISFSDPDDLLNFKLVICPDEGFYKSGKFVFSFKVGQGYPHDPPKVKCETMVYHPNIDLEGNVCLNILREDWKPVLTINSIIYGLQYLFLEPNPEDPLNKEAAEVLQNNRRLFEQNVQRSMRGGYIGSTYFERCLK
Target sequence (Q13564 whole entry, looked up): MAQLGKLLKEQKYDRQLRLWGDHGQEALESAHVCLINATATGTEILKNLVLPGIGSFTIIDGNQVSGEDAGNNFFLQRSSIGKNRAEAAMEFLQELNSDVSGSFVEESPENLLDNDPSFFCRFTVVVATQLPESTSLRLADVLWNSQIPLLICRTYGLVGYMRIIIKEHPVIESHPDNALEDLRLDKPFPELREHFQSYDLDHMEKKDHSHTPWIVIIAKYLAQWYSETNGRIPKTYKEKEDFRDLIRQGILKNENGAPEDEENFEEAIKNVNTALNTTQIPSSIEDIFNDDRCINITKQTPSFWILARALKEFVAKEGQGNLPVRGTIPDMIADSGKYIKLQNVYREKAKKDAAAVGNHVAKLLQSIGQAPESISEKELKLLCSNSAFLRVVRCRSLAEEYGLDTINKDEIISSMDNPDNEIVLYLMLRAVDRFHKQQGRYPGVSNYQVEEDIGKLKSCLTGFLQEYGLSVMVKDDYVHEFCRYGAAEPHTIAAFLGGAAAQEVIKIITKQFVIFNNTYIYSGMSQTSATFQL
KLK7 act conf: confirmation of human kallikrein-7 zymogen activators; shares compounds with KLK7 zymogen act; purified proKLK7, EDANS-DABCYL substrate fluorescence; scaled: vehicle 0, mature enzyme 100; activation, % at 7 µM; 3,200 compounds, 68% hits; AID 686949;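 active means activation, as change over the incubation, above the mean of all tested compounds plus 3 SD, cut at about 13% in these data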
EDANS interfere: fluorescence interference counter-screen for KLK7 activators. shares compounds with KLK7 zymogen act. EDANS-DABCYL substrate fluorescence interference, no enzyme, 4 h; solvent 0%, active enzyme control 100%. activation, % at 7 µM. 3,200 compounds, 80% hits. AID 686952;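 active means activation above the all-compound mean plus 3 SD, ignoring values outside control-based bounds, cut at about 4.8% in these data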;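 further: value is the 4 h activation minus the activation read at time zero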
K7 EDANS ctr: counter-screen for kallikrein-7 activators: EDANS-DABCYL interference, dose response. EDANS-DABCYL peptide fluorescence interference, no enzyme. EC50, µM. 250 compounds, 20% hits. shares compounds with KLK7 zymogen act;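 active means compounds that raise the fluorescence signal in this interference counterscreen, with EC50 at or below 10 µM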;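 further: intact quenched peptide substrate alone read at 355 nm excitation and 520 nm emission; signal is fluorescence gain from T0 to T4 after four hours at room temperature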
Of the large screens only hits and unclear results are named; the others gave an inactive call (follow-up assays come after a bar, where shown).

O=C1Nc2ccc(S(=O)(=O)N3CCOCC3)c3cccc1c23	KLK7 zymogen act 35 (not shown: Neddylation inh) | KLK7 act conf 58 | EDANS interfere 57
CCN(CCC(=O)Nc1cc(OC)ccc1OC)Cc1ccccc1	none (no result: PfG6PD inh, FAS TE block, Neddylation inh)
CCOC(=O)c1cc2c(=O)n3cccc(C)c3nc2n(Cc2ccco2)c1=NC(=O)c1ccccc1	KLK7 zymogen act 24 (not shown: Neddylation inh) | KLK7 act conf 37 | EDANS interfere 36
CC1COc2c(N3CCN(C)CC3)c(F)cc3c(=O)c(C(=O)O)cn1c23 (stereo unspecified)	KLK7 zymogen act 160 (not shown: Neddylation inh) | KLK7 act conf 32 | EDANS interfere 34
COc1ccc(-c2cc3ccc(O)cc3oc2=O)cc1OC	KLK7 zymogen act 42 | KLK7 act conf 71 | EDANS interfere 71
CC1=CC(c2ccccc2)n2nc(N3C(=O)c4ccccc4C3=O)nc2N1 (stereo unspecified)	KLK7 zymogen act 17 | KLK7 act conf inactive | EDANS interfere 8.0
O=c1cc(CN2CCN(Cc3ccccc3)CC2)c2ccc(O)cc2o1	KLK7 zymogen act 71 (not shown: Neddylation inh) | KLK7 act conf 65 | EDANS interfere 72
COc1ccc(OC)c2c1CCC2=O	KLK7 zymogen act 13 (not shown: Neddylation inh) | KLK7 act conf 19 | EDANS interfere 23
O=C(COCc1ccccc1)N1CC[C@H]2[C@H](CCCN2Cc2ccccc2)C1	none (no result: PfG6PD inh, FAS TE block, Neddylation inh)
O=C(c1ccccc1)c1ccccc1C(=O)N1CCOCC1	none
Cc1cc(-n2c(=O)c(C#N)cc3c(=O)n4ccccc4nc32)no1	KLK7 zymogen act 22 (not shown: Neddylation inh) | KLK7 act conf 30 | EDANS interfere 57
CCCCOCCCNC(=O)C[C@H]1C[C@@]2(C(=O)OC)C(=C[C@H](C(C)(C)C)O[C@@H]2C)N(Cc2ccco2)C1=O	none (no result: PfG6PD inh, FAS TE block, Neddylation inh)
CCOc1ccccc1N=c1oc2cc(O)ccc2cc1C(=O)NCC1CCCO1 (stereo unspecified)	KLK7 zymogen act 88 (not shown: Neddylation inh) | KLK7 act conf inactive | EDANS interfere 14
Cc1ccc(NC2=C/C(=N/S(=O)(=O)c3cccs3)c3ccccc3C2=O)cc1	none
COc1ccc(S(=O)(=O)Nc2c(C(=O)O)[nH]c3ccc(OC)cc23)cc1	none (not shown: Neddylation inh)
COc1ccc(S[C@]2(C(=O)NCc3ccccc3)CC(=O)N[C@@H]2c2ccc(OC)cc2)cc1	none (no result: PfG6PD inh, FAS TE block, Neddylation inh)
COc1ccc(OC)c(/C=N/NC(=O)c2ccc(N(C)S(=O)(=O)c3ccccc3)cc2)c1	none (not shown: Neddylation inh)
CCCCN(C)Cc1c(O)ccc2c(-c3ccccc3)cc(=O)oc12	KLK7 zymogen act 17 (not shown: Neddylation inh) | KLK7 act conf 17 | EDANS interfere 23
Cc1c(O)ccc2c3c(c(=O)oc12)CCCC3	KLK7 zymogen act 32 (not shown: Neddylation inh) | KLK7 act conf 71 | EDANS interfere 64
Cc1c(Br)c(=O)oc2c(Br)c(O)ccc12	KLK7 zymogen act 26 (not shown: Neddylation inh) | KLK7 act conf 15 | EDANS interfere 25
N=c1c(C(=O)NCC2CCCO2)cc2c(=O)n3ccccc3nc2n1Cc1ccc(F)cc1 (stereo unspecified)	none (not shown: Neddylation inh)
CN(C)c1cccc(CNC(=O)c2ccc3nc([C@@H]4O[C@H](CO)[C@H](O)[C@H](O)[C@H]4O)[nH]c3c2)c1	none (no result: PfG6PD inh)
C/C(Cn1cnc([N+](=O)[O-])n1)=N\NC(=O)c1ccccc1O	none
O=C(NOC(=O)c1cc(Br)ccc1Cl)c1cccs1	none
Cc1ccccc1-n1c(=O)c(C#N)cc2c(=O)n3ccccc3nc21	KLK7 zymogen act 13 (not shown: Neddylation inh) | KLK7 act conf 71 | EDANS interfere 73
CCOC(=O)c1cc2c(=O)n3ccccc3nc2n(Cc2ccco2)c1=NC(=O)c1cccc(OC)c1	KLK7 zymogen act 29 (not shown: Neddylation inh) | KLK7 act conf 42 | EDANS interfere 53
O=C1c2ccccc2NC(c2ccccc2)N1NS(=O)(=O)c1ccccc1 (stereo unspecified)	none
CCOc1nc2ccccc2cc1C=O	none
CCc1cc2c(COC(=O)CCNS(=O)(=O)c3cccc(C(F)(F)F)c3)cc(=O)oc2cc1O	KLK7 zymogen act 48.0 (not shown: Neddylation inh) | KLK7 act conf 55.9 | EDANS interfere 56.6
CC(=O)NCCNc1nc(NCC2CC2)nc2cc(-c3ccccc3)sc12	none (no result: PfG6PD inh)
